From PubChem BioAssay AID1159580 (chemical genetic matrix, 2015)
Where “and” joins values, the source holds several entries; their conditions need not be identical. Identical values can stand only once. Hit rate of the full screen: of about 5,500 compounds, about 2,000 (36%) were called active. About 18% were inconclusive and are not listed. Cut-off read from the data, not from the text of the source: active = normalized growth mostly below about 0.91 (no sharp cut-off); inconclusive = no clear call, values can overlap the other calls; inactive = mostly above about 0.92. This is one part of the list.

Experiment: chemical genetic growth profiling, strain panel (AID 1159580);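 note: tested at 20 µM; growth read once vehicle control cultures reached saturation at 30 °C; 1 = growth at the plate median or of vehicle wells; lower values mean less growth of the strain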
Conditions: S. cerevisiae deletion strains, growth OD

Measured: normalized growth

CC(=O)N[C@@H](CC(C)C)C(=O)O
inactive: locus YAL013W, strain DEP1, hits give low values 0.983 | locus YAL021C, strain ccr4, hits give low values 1 | locus YAL026C, strain drs2, hits give low values 0.989 | locus YAL030W, strain snc1, hits give low values 1 | locus YBL061C, strain skt5, hits give low values 0.986 | locus YBR009C, strain hhf1, hits give low values 0.99 | locus YBR021W, strain FUR4, hits give low values 1 | locus YBR023C, strain chs3, hits give low values 1 | locus YBR171W, strain sec66, hits give low values 0.981 | locus YBR229C, strain ROT2, hits give low values 0.996 | locus YBR231C, strain swc5, hits give low values 0.972 | locus YBR279W, strain paf1, hits give low values 1 | locus YCL011C, strain gbp2, hits give low values 1.01 | locus YCL016C, strain dcc1, hits give low values 0.995 | locus YCL029C, strain bik1, hits give low values 0.97 | locus YCL069W, strain vba3, hits give low values 0.996 | locus YCR088W, strain abp1, hits give low values 1 | locus YDL005C, strain med2, hits give low values 0.991 | locus YDL035C, strain GPR1, hits give low values 0.985 | locus YDL040C, strain nat1, hits give low values 0.988 | locus YDL074C, strain BRE1, hits give low values 1.02 | locus YDL101C, strain DUN1, hits give low values 0.994 | locus YDL134C, strain PPH21, hits give low values 0.987 | locus YDL185W, strain tfp1, hits give low values 0.944 | locus YDL192W, strain arf1, hits give low values 0.986 | locus YDR001C, strain nth1, hits give low values 1 | locus YDR069C, strain doa4, hits give low values 0.971 | locus YDR101C, strain arx1, hits give low values 0.989 | locus YDR137W, strain rgp1, hits give low values 1 | locus YDR150W, strain NUM1, hits give low values 0.983 | locus YDR159W, strain sac3, hits give low values 0.961 | locus YDR162C, strain NBP2, hits give low values 0.981 | locus YDR195W, strain ref2 0.948 | locus YDR297W, strain sur2, hits give low values 0.991 | locus YDR318W, strain mcm21, hits give low values 0.97 | locus YDR334W, strain swr1, hits give low values 0.989 | locus YDR335W, strain msn5, hits give low values 0.987 | locus YDR388W, hits give low values 0.989 | locus YDR392W, strain spt3, hits give low values 1.02 | locus YDR502C, strain sam2, hits give low values 0.972 | locus YEL003W, strain gim4, hits give low values 0.989 | locus YEL037C, strain rad23, hits give low values 0.994 | locus YEL061C, strain CIN8 (second series), hits give low values 0.986 | locus YEL061C, strain CIN8, hits give low values 0.993 | locus YER015W, strain faa2, hits give low values 0.993 | locus YER016W, strain bim1, hits give low values 1.01 | locus YER110C, hits give low values 0.97 | locus YER111C, strain swi4, hits give low values 0.988 | locus YER155C, strain BEM2 (second series), hits give low values 0.98 | locus YER155C, strain BEM2, hits give low values 0.992 | locus YER167W, strain BCK2, hits give low values 0.98 | locus YFR010W, strain ubp6, hits give low values 0.98 | locus YGL078C, strain dbp3, hits give low values 0.975 | locus YGL086W, strain mad1, hits give low values 0.996 | locus YGL167C, strain pmr1, hits give low values 0.972 | locus YGL173C, strain kem1, hits give low values 0.97 | locus YGL227W, strain vid30, hits give low values 0.98 | locus YGL240W, strain doc1, hits give low values 0.972 | locus YGL248W, strain PDE1, hits give low values 1.01 | locus YGL253W, strain hxk2, hits give low values 0.986 | locus YGR135W, strain pre9, hits give low values 0.945 | locus YGR252W, strain gcn5, hits give low values 1 | locus YHR013C, strain ard1, hits give low values 1.01 | locus YHR027C, strain rpn1, hits give low values 1 | locus YHR030C, strain SLT2, hits give low values 0.975 and 1.04 | locus YHR079C, strain IRE1 (second series), hits give low values 0.985 | locus YHR079C, strain IRE1, hits give low values 1.02 | locus YHR094C, strain hxt1, hits give low values 0.984 | locus YHR129C, strain ARP1, hits give low values 0.992 | locus YHR142W, strain chs7, hits give low values 0.992 | locus YHR200W, strain rpn10, hits give low values 0.978 | locus YIL066C, strain RNR3, hits give low values 1.01 | locus YIL073C, strain SPO22, hits give low values 0.849 | locus YIL125W, strain kgd1, hits give low values 0.992 | locus YIR030C, strain dcg1, hits give low values 0.969 | locus YJL092W, strain hpr5, hits give low values 0.989 | locus YJL095W, strain BCK1 (second series), hits give low values 0.98 | locus YJL095W, strain BCK1, hits give low values 1.04 and 1.03 | locus YJL115W, strain asf1, hits give low values 1 | locus YJL129C, strain trk1, hits give low values 0.959 | locus YJL134W, strain LCB3, hits give low values 0.984 | locus YJL154C, strain vps35, hits give low values 0.994 | locus YJL164C, strain tpk1, hits give low values 1.01 | locus YJL166W, strain qcr8, hits give low values 0.972 | locus YJL168C, strain set2, hits give low values 0.997 | locus YJL187C, strain SWE1 (second series), hits give low values 1.02 | locus YJR043C, strain POL32, hits give low values 1.02
